Laboratory results published in PubChem BioAssay (Tox21).
Records with an inconclusive call do not appear. Entries that show only a call come without a potency. Calls of active or inactive are those of the source. Unless noted, the call rests on the fitted dose curve; in most records, active means well fitted curve in the direction sought with a large enough effect in the repeat runs; inconclusive means weak or mixed curves; inactive means no such curve, though single readings can be large; an effect the other way counts as inactive or inconclusive.

How the values were obtained:
[1] = qHTS assay to identify aromatase inhibitors - cell viability counter screen (AID 743084);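 further: cells stimulated with testosterone during compound exposure; nearly all actives have a fitted effect of over 55% in size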; further: potency means the concentration at half of the fitted maximal effect
[2] = target: Aryl hydrocarbon receptor (Homo sapiens) (UniProt P35869); assay: qHTS assay to identify small molecule that activate the aryl hydrocarbon receptor (AhR) signaling pathway (AID 743085); further: nearly all actives have a fitted effect of over 15% in size; further: potency means the concentration at half of the fitted maximal effect;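 on activation: HG2L7.5c1 human HepG2 liver cells with stably integrated DRE-driven firefly reporter; series mostly up to about 70 µM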
Sequence of Aryl hydrocarbon receptor (Homo sapiens) (P35869 whole entry, looked up): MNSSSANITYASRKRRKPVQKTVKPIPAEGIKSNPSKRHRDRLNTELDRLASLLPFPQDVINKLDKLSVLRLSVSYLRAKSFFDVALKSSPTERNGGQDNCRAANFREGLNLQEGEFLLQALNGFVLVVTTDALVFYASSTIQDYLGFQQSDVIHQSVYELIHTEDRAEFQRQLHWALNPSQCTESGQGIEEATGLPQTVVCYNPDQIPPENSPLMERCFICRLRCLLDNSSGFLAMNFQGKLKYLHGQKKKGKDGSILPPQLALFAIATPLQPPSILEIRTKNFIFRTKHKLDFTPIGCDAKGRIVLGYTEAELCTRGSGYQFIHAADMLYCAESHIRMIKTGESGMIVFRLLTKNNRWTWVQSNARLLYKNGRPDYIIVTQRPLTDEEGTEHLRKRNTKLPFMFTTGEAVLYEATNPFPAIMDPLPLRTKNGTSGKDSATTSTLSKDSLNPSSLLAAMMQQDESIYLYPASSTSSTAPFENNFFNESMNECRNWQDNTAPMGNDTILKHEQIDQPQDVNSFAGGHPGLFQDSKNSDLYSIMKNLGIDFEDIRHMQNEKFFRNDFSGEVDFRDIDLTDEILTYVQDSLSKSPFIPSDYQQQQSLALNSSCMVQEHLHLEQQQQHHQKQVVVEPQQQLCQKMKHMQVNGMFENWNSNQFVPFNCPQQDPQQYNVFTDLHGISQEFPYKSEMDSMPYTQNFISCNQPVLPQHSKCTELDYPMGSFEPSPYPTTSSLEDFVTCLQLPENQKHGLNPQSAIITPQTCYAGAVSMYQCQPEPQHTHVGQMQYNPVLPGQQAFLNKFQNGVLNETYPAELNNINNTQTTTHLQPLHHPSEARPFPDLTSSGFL
Method in brief: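 AhR agonist activity is inferred from enhanced light output of a DRE-controlled firefly luciferase reporter in HepG2 cells, measured with ONE-Glo following 24 h treatment at 37C.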

[3] = qHTS assay to identify small molecule that activate the aryl hydrocarbon receptor (AhR) signaling pathway - cell viability counter screen (AID 743086); further: nearly all actives have a fitted effect of over 45% in size; further: potency means the concentration at half of the fitted maximal effect
Method in brief: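 HepG2-AhR-luc (HG2L7.5c1) cells, 4000/well, treated 24 h at 37 C with compound; viability measured as CellTiter-Fluor fluorescence after 30 min in the same wells as the luciferase read.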

[4] = target: Peroxisome proliferator-activated receptor gamma (Homo sapiens) (UniProt P37231); assay: qHTS assay to identify small molecule agonists of the peroxisome proliferator-activated receptor gamma (PPARg) signaling pathway (AID 743094; active means well fitted activation curve with a large enough effect in the signal ratio in the repeat runs, not every such curve was filed as active; the % refers to the signal ratio)
Sequence of Peroxisome proliferator-activated receptor gamma (Homo sapiens) (P37231 whole entry, looked up): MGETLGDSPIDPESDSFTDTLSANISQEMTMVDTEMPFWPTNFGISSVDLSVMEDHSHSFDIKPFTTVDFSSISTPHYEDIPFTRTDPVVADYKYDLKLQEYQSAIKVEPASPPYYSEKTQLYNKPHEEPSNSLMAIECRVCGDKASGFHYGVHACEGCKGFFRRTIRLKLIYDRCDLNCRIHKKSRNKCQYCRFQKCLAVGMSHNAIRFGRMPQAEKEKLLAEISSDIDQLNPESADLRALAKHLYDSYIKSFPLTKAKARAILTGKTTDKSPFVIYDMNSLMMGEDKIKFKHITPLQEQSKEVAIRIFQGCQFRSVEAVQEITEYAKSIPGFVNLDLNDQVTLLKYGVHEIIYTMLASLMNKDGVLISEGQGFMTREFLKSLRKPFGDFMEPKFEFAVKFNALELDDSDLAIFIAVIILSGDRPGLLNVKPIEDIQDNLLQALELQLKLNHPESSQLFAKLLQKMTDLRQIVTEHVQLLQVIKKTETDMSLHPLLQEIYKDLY
Method in brief: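 GeneBLAzer PPARg UAS-bla HEK293H cells carrying a stably integrated beta-lactamase reporter were pre-incubated 5 h at 37C, then exposed to compounds in DMSO for 17 h at 37C; LiveBLAzer B/G FRET substrate was added for 1 h at room temperature and fluorescence read.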

[5] = qHTS assay to identify small molecule antagonists of the peroxisome proliferator-activated receptor gamma (PPARg) signaling pathway - cell viability counter screen (AID 743194); further: nearly all actives have a fitted effect of over 55% in size
Method in brief: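 Cytotoxicity counter screen in PPARg-bla HEK293H cells, same wells as reporter assay. Compounds plus 50 nM rosiglitazone (final) for 17 h at 37 C, then viability read by CellTiter-Glo luminescence.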

[6] = qHTS assay for small molecule agonists of the antioxidant response element (ARE) signaling pathway (AID 743202; active means well fitted activation curve with a large enough effect in the signal ratio in the repeat runs, not every such curve was filed as active; the % refers to the signal ratio; further: potency means the concentration at half of the fitted maximal effect)
Method in brief: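 ARE-bla HepG2 cells (beta-lactamase reporter under the antioxidant response element), plated 5 hours, then exposed to compounds 16 hours at 37 C. LiveBLAzer B/G FRET substrate added for 2 hours at room temperature; fluorescence intensity read.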

[7] = qHTS assay for small molecule agonists of the antioxidant response element (ARE) signaling pathway - cell viability counter screen (AID 743203; calls by dose curve; further: nearly all actives have a fitted effect of over 55% in size)
Method in brief: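 CellSensor ARE-bla HepG2 cells, 2,000 per well, rested 5 hrs at 37C/5% CO2, then exposed to compound in DMSO for 16 hrs; viability read as CellTiter-Glo luminescence after 30 min at room temperature, in the reporter wells.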

[8] = qHTS assay for small molecule activators of the heat shock response signaling pathway - cell viability counter screen (AID 743209); further: nearly all actives have a fitted effect of over 50% in size
Method in brief: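 CellSensor HSE-bla HeLa cells, plated overnight at 37 C/5% CO2, were exposed to compounds in DMSO for 5 h at 37 C. Viability was then read in the same wells by CellTiter-Glo luminescence after 30 min at room temperature.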

[9] = qHTS assay for small molecule activators of the heat shock response signaling pathway (AID 743210; active means well fitted activation curve with a large enough effect in the signal ratio in the repeat runs, with a control signal flat, not every such curve was filed as active; the % refers to the signal ratio; further: series mostly up to about 63 µM)
Method in brief: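 HSE-bla HeLa cells (beta-lactamase reporter under heat shock response elements), plated overnight, then exposed to compounds 5 h at 37 C; LiveBLAzer B/G FRET substrate added, 2.5 h at room temperature, fluorescence intensity read.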

[10] = qHTS assay to identify small molecule agonists of the peroxisome proliferator-activated receptor delta (PPARd) signaling pathway - cell viability counter screen (AID 743211); further: nearly all actives have a fitted effect of over 55% in size
Method in brief: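 qHTS cell viability: PPARd-bla HEK293H; 17 h cpd, 37C; CellTiter-Glo, luminescence at 30 min RT.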

[11] = target: Peroxisome proliferator-activated receptor delta (Homo sapiens) (UniProt Q03181); assay: qHTS assay to identify small molecule agonists of the peroxisome proliferator-activated receptor delta (PPARd) signaling pathway (AID 743212; calls by dose curve)
Sequence of Peroxisome proliferator-activated receptor delta (Homo sapiens) (Q03181 whole entry, looked up): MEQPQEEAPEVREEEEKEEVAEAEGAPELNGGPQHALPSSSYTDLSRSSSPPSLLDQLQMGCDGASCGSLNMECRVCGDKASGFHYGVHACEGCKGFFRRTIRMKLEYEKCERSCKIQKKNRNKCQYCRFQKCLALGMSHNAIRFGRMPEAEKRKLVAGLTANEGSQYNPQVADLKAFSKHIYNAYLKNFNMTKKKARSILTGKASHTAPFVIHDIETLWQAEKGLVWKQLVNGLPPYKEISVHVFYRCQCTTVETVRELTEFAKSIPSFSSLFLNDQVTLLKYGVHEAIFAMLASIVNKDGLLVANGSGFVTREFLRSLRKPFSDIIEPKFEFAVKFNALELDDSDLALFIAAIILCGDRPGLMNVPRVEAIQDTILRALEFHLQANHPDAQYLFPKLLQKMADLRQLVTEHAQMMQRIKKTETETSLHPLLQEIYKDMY
Method in brief: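 GeneBLAzer UAS-bla HEK293H cells carrying a PPARδ construct were exposed to compounds at 37 °C. Beta-lactamase activity was read by FRET fluorescence after 2 h at room temperature with LiveBLAzer B/G substrate.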

[12] = qHTS assay to identify small molecule antagonists of the peroxisome proliferator-activated receptor delta (PPARd) signaling pathway - cell viability counter screen (AID 743213); further: nearly all actives have a fitted effect of over 50% in size
Method in brief: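 PPARd-bla HEK293H cells (3000/well) got compound plus 300 nM L165041 agonist for 17 h at 37 C. Viability in the same wells came from CellTiter-Glo luminescence after 30 min at room temperature.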

[13] = target: Peroxisome proliferator-activated receptor delta (Homo sapiens) (UniProt Q03181); assay: qHTS assay to identify small molecule antagonists of the peroxisome proliferator-activated receptor delta (PPARd) signaling pathway (AID 743215; active means well fitted inhibition curve with a large enough effect in the signal ratio in the repeat runs, not every such curve was filed as active; the % refers to the signal ratio;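 further: cells stimulated with agonist L165041 at 300 nM final during compound exposure; series mostly up to about 62 µM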)
Method in brief: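 PPARd UAS-bla HEK293H cells were pre-incubated 5 h at 37 C, then given test compounds in DMSO plus agonist L165041 (300 nM final). After 17 h at 37 C, beta-lactamase FRET substrate was added; fluorescence read after 2 h at room temperature.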

[14] = qHTS assay to identify small molecule agonists of the farnesoid-X-receptor (FXR) signaling pathway - cell viability counter screen (AID 743218); further: nearly all actives have a fitted effect of over 45% in size
Method in brief: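 FXR-UAS-bla HEK 293T cells, plated 5 h at 37 C, were exposed to compounds for 16 h at 37 C. CellTiter-Glo was then added to the same wells as the bla readout; luminescence read after 30 min at room temperature.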

[15] = qHTS assay to identify small molecule antagonists of the farnesoid-X-receptor (FXR) signaling pathway - cell viability counter screen (AID 743221; active means well fitted cell-killing curve with a large enough effect in the repeat runs, not every such curve was filed as active; further: nearly all actives have a fitted effect of over 50% in size)
Method in brief: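 After a 5 h settling period, FXR-bla HEK 293T cells receive compound and chenodeoxycholic acid (50 uM final) and incubate 16 h at 37 C; CellTiter-Glo luminescence, read after 30 min at room temperature, reports cell viability.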

[16] = target: Bile acid receptor (Homo sapiens) (UniProt Q96RI1); assay: qHTS assay to identify small molecule antagonists of the farnesoid-X-receptor (FXR) signaling pathway (AID 743217; active means well fitted inhibition curve with a large enough effect in the signal ratio in the repeat runs, not every such curve was filed as active; the % refers to the signal ratio)
Sequence of Bile acid receptor (Homo sapiens) (Q96RI1 whole entry, looked up): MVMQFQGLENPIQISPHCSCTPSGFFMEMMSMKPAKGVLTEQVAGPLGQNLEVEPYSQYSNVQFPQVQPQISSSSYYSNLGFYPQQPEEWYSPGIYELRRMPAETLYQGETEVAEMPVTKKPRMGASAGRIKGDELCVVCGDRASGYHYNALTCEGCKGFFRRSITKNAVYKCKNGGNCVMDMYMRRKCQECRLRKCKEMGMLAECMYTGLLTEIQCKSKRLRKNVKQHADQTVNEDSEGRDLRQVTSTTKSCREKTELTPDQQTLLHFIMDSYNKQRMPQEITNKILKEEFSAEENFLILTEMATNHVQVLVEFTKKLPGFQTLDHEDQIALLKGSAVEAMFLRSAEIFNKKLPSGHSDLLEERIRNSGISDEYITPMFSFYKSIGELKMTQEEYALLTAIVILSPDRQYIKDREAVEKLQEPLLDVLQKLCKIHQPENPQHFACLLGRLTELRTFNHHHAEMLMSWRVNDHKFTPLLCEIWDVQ
Method in brief: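 FXR-UAS-bla HEK 293T cells pre-incubated 5 h at 37 °C, then exposed to compounds with chenodeoxycholic acid (50 uM final) for 16 h at 37 °C. Beta-lactamase reporter read by LiveBLAzer B/G FRET substrate fluorescence after 2 h at room temperature.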

[17] = target: Bile acid receptor (Homo sapiens) (UniProt Q96RI1); assay: qHTS assay to identify small molecule agonists of the farnesoid-X-receptor (FXR) signaling pathway (AID 743220; active means well fitted activation curve with a large enough effect in the signal ratio in the repeat runs, not every such curve was filed as active; the % refers to the signal ratio)
Method in brief: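 Beta-lactamase reporter under UAS control in GeneBLAzer FXR HEK 293T cells (5000/well) measured with LiveBLAzer FRET substrate after 2 h at room temperature. Compound exposure lasted 16 h at 37C.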

[18] = target: Vitamin D3 receptor (Homo sapiens) (UniProt P11473); assay: qHTS assay to identify small molecule agonists of the vitamin D receptor (VDR) signaling pathway (AID 743222; calls by dose curve)
Sequence of Vitamin D3 receptor (Homo sapiens) (P11473 whole entry, looked up): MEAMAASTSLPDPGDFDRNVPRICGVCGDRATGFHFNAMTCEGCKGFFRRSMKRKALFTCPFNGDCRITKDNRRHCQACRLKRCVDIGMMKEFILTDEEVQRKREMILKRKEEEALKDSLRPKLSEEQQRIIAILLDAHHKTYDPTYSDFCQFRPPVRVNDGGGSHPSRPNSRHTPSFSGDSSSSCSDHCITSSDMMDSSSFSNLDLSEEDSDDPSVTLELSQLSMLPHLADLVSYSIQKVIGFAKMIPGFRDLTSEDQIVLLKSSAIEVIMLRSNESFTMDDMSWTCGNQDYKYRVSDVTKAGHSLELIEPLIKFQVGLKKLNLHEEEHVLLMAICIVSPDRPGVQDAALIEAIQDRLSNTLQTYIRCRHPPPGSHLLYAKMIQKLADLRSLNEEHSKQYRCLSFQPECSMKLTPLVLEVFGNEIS
Method in brief: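 VDR-bla cells were plated 4 h at 37C/5% CO2, then exposed to compounds in DMSO for 16 h. After LiveBLAzer B/G FRET substrate addition and 2 h at room temperature, beta-lactamase reporter fluorescence was read.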

[19] = target: Vitamin D3 receptor (Homo sapiens) (UniProt P11473); assay: qHTS assay to identify small molecule antagonists of the vitamin D receptor (VDR) signaling pathway (AID 743223; active means well fitted inhibition curve with a large enough effect in the signal ratio in the repeat runs, not every such curve was filed as active; the % refers to the signal ratio)
Method in brief: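 Reporter line VDR-bla; stimulus 1alpha,25-(OH)2 vitamin D3, 3 nM final; compound co-addition, 16 h 37C/5% CO2; LiveBLAzer B/G substrate 2 h RT; fluorescence intensity.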

[20] = target: Peroxisome proliferator-activated receptor gamma (Homo sapiens) (UniProt P37231); assay: qHTS assay to identify small molecule antagonists of the peroxisome proliferator-activated receptor gamma (PPARg) signaling pathway (AID 743191; calls by dose curve; further: series mostly up to about 63 µM; nearly all actives have a fitted effect of over 30% in size)
Method in brief: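 GeneBLAzer PPARg UAS-bla HEK293H cells, 5 h post-plating, exposed to compounds 17 h at 37C. LiveBLAzer B/G FRET substrate added for 1 h at room temperature; beta-lactamase reporter read by fluorescence intensity.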

Row | Structure (SMILES) | Potency [1] | Potency [2] | Potency [3] | Potency [4] | Potency [5] | Potency [6] | Potency [7] | outcome [8] | outcome [9] | Potency [10] | Potency [11] | Potency [12] | outcome [13] | Potency [14] | Potency [15] | outcome [16] | outcome [17] | outcome [18] | outcome [19] | Potency [20]
1 | COc1cc(C)c(Cc2cnc(N)nc2N)cc1OC | inactive | inactive | inactive | inactive | inactive | inactive | inactive | inactive | inactive | inactive | inactive | inactive | inactive | inactive | inactive | – | – | – | – | –
2 | Clc1cccc(C(c2ccc3nc[nH]c3c2)n2ccnc2)c1 (stereo not given) | inactive | 2.66 µM (active) | inactive | inactive | inactive | inactive | inactive | – | inactive | inactive | inactive | inactive | inactive | inactive | inactive | inactive | inactive | inactive | inactive | –
3 | CCCc1nc(C)c2c(=O)[nH]c(-c3cc(S(=O)(=O)N4CCN(CC)CC4)ccc3OCC)nn12 | inactive | inactive | inactive | inactive | – | – | inactive | inactive | inactive | inactive | inactive | inactive | inactive | inactive | inactive | – | – | inactive | inactive | inactive
4 | C=CC(O)CCCCC (stereo not given) | inactive | inactive | inactive | inactive | inactive | inactive | inactive | – | inactive | – | inactive | inactive | – | inactive | – | inactive | inactive | inactive | – | –
5 | CCCCOc1ccc(N)cc1 | inactive | inactive | inactive | inactive | inactive | inactive | inactive | inactive | inactive | – | inactive | inactive | inactive | – | inactive | inactive | inactive | inactive | inactive | –
6 | COc1ccc(C(=O)Nc2ccccc2)cc1[N+](=O)[O-] | inactive | 30.9 µM (active) | inactive | inactive | inactive | – | inactive | inactive | inactive | – | – | – | – | inactive | inactive | inactive | inactive | – | – | –
7 | COc1ccc(/C=C/S(=O)(=O)NC(=O)c2ccc(C)cc2Cl)cc1 | inactive | inactive | inactive | inactive | inactive | inactive | inactive | inactive | inactive | inactive | inactive | inactive | – | inactive | – | inactive | inactive | – | inactive | –
8 | CC(C)(C)N | inactive | inactive | inactive | inactive | inactive | inactive | inactive | inactive | inactive | inactive | inactive | inactive | inactive | inactive | inactive | – | – | inactive | inactive | –
9 | Oc1ccc(Oc2ccccc2)cc1 | inactive | inactive | inactive | inactive | inactive | 18.3 µM (active) | inactive | inactive | inactive | – | inactive | inactive | inactive | inactive | inactive | inactive | inactive | inactive | inactive | –
10 | O=C1c2ccccc2C(=O)C1c1ccc2cc(S(=O)(=O)O)cc(S(=O)(=O)O)c2n1 | 29.5 µM (active) | inactive | 33.1 µM (active) | inactive | inactive | 5.25 µM (active) | inactive | inactive | inactive | inactive | inactive | inactive | inactive | – | inactive | – | – | – | – | –
11 | NC(=O)c1ccccc1C(N)=O | inactive | 54.7 µM (active) | inactive | inactive | inactive | 24.4 µM (active) | inactive | inactive | inactive | inactive | inactive | inactive | – | inactive | inactive | – | inactive | inactive | inactive | –
12 | Cc1ccc(S(=O)(=O)NC(=O)NC2CCCC2)cc1 | inactive | inactive | inactive | inactive | – | inactive | inactive | inactive | inactive | – | inactive | inactive | – | inactive | – | – | – | inactive | inactive | inactive
13 | CCC1=C(C)CN(C(=O)NCCc2ccc(S(=O)(=O)NC(=O)NC3CCC(C)CC3)cc2)C1=O (stereo not given) | inactive | inactive | inactive | – | inactive | – | inactive | inactive | inactive | inactive | inactive | inactive | inactive | inactive | inactive | – | – | inactive | inactive | –
14 | OCC(O)c1ccccc1 (stereo not given) | inactive | inactive | inactive | – | inactive | inactive | inactive | – | inactive | inactive | inactive | inactive | – | inactive | inactive | – | – | inactive | – | –
15 | N#CCCCC(C#N)CCC#N (stereo not given) | inactive | inactive | inactive | inactive | – | inactive | inactive | inactive | inactive | inactive | inactive | inactive | inactive | inactive | inactive | – | – | – | – | –
